Assay results from PubChem BioAssay AID651636 (Sanford-Burnham Center for Chemical Genomics, 2012).
Among all 360,000 compounds or so, about 3,000 (0.83%) were called active. The list comes from a sample in which actives are over-represented; it also holds similar structures and randomly drawn compounds. A number with no mark means an inactive call. No stated cut-off is given here; in the data, active means inhibition above about 38%; inactive means the rest.

Target: G-protein coupled receptor 183 (Homo sapiens) (UniProt P32249)
Sequence (P32249 whole entry, looked up, the tested form may be a part): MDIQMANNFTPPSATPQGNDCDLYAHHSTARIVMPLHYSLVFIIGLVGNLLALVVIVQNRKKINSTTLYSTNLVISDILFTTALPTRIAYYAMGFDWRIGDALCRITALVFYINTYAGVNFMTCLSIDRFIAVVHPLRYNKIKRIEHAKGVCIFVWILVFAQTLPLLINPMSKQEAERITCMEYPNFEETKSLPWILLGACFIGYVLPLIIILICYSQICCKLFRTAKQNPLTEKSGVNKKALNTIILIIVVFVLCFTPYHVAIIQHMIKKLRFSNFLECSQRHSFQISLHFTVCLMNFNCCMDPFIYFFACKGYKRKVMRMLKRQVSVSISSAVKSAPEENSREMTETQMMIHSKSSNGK
Experiment: EBI2 receptor antagonists, beta-arrestin recruitment, primary screen, cell-based, luminescence, 7a,25-OHC stimulation, uHTS (AID 651636);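 further: enzyme fragment complementation signal reports receptor beta-arrestin coupling in cells; 0% = agonist plus DMSO wells and 100% = wells without agonist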
Settings: 7a,25-OHC stimulated, at 5 µM, hits give high values

Structure (SMILES) | inhibition
CCN1CCN(C(=O)N(Cc2ccc(Cl)cc2)S(=O)(=O)c2ccc(C)cc2)CC1 | -6.18%
CC(C)Cn1c(N2CCN(C(=O)/C=C/c3ccccc3)CC2)nc2ccccc21 | 59.1% (active)
CCn1c(=S)sc2c(=O)n(CC(=O)Nc3ccc(OC)cc3)c(C)nc21 | 1.99%
CCOC(=O)N1CCN(C(=O)COc2ccc(Br)cc2)CC1 | 89% (active)
COc1ccc(Nc2cc(Sc3ccc(OC)cc3)ncn2)cc1 | 55.7% (active)
Cc1cc(F)ccc1NC(=S)NCCc1ccccc1 | 1.81%
O=C(O)C1CC=CCC1C(=O)NCCc1ccccc1 (stereo unspecified) | -5.64%
COc1cccc(NC(=O)Cn2c3ccccc3c3nc4n(c(=O)c32)CCS4)c1 | 62% (active)
CC(C)NC(=O)NNc1c(Cl)cncc1Cl | 1.07%
CCOC(=O)C1CCCN(C(=O)Cn2ncc3c(=O)oc4ccc(C)cc4c32)C1 (stereo unspecified) | -3.84%
Cc1cccc(-c2nc3c(c(SCC(=O)N4CCOCC4)n2)CCCC3)c1 | 4.2%
CCOC(=O)[C@]12CCCC=C1N(Cc1cccc3ccccc13)C(=O)[C@H](CC(=O)NCC13CC4CC(CC(C4)C1)C3)C2 | 16.6%
N#CCCCn1c(O)c(N=NC(=O)C(O)c2ccccc2)c2ccccc21 (stereo unspecified) | 10.8%
CCn1c(N)c(Br)c(=O)[nH]c1=O | -5.96%
O=C(Nc1ccc(S(=O)(=O)N2CCCCC2)cc1)C1CC(=O)N(c2ccc(F)cc2)C1 (stereo unspecified) | 45.7% (active)
c1ccc(C[C@H]2CNCCN2CCC23CC4CC(CC(C4)C2)C3)cc1 | -9.28%
CN1CCN(C(=O)c2ccc(-c3cc4nc(NCc5cccnc5)n(C)c(=O)c4s3)cc2)CC1 | -2.23%
O=C(CC1SCCNC1=O)Nc1ccc(Cl)cc1 (stereo unspecified) | 0.627%
Cc1cccc(N=C2SC(C)CN2C(=O)CN2C(=O)NC3(CCCC3)C2=O)c1 (stereo unspecified) | 8.85%
CCOC(=O)[C@]12CCCC=C1N(CCC1=CCCCC1)C(=O)[C@H](CC(=O)N1CCN(C(=O)c3ccco3)CC1)C2 | -0.759%
N#Cc1ccc(C(c2nnnn2CCc2ccccc2)N2CCCCCC2)cc1 (stereo unspecified) | 50.2% (active)
Cc1c(C(=O)N2CCN(c3ccc(F)cc3)CC2)oc2c1C(=O)CCC2 | -8.48%

Structure (SMILES) | inhibition
Cc1cc(C)c(C#N)c(SCc2[nH]nc3c2C(c2ccccc2)C(C#N)=C(N)O3)n1 (stereo unspecified) | 63.3% (active)
O=C(CCCOc1ccccc1)NNC(=O)c1ccc(Cl)cc1 | 17.9%
O=C(NNC(=O)c1ccc2ccccc2c1)c1ccc(Cl)cc1 | 60.9% (active)
[O-][n+]1onc2c1CCc1[nH]c(-c3ccccc3)nc1-2 | 3.97%
NS(=O)(=O)c1ccccc1NC(=O)c1c(O)c2ccccc2[nH]c1=O | 2.5%
COc1ccc(N2CCN(C(=O)c3cccs3)CC2)cc1 | -0.686%
COc1ccc(S(=O)(=O)N2CCCCC2)cc1NC(=O)c1cc([N+](=O)[O-])ccc1N1CCOCC1 | 15.7%
COCCNc1nc2nonc2nc1N(C)Cc1ccc(C)cc1 | -3.45%
Cc1[nH]nc(SCC(=O)NCC(C)C)c1[N+](=O)[O-] | -0.06%
Cc1cc(OCCOc2cccc3cccnc23)c(C)cc1Cl | 46.6% (active)
NCCCCC(C(=O)O)N(C(=O)OCc1ccccc1)C(=O)OCc1ccccc1 (stereo unspecified) | -5.81%
Cc1c(NC(=O)C(C)OC(=O)c2cc3c4ccccc4n(C)c3s2)c(=O)n(-c2ccccc2)n1C (stereo unspecified) | -12.7%
COc1ccc(C)cc1NC(=O)CSc1nnc(CC(=O)Nc2ccccc2F)n1C | 6.35%
CC(C)N(Cc1ccccc1)C(=S)Nc1ccc(OC(F)F)cc1 | 53.9% (active)
COc1ccc(N(CC(=O)NCCSCc2cccc(Cl)c2)S(C)(=O)=O)cc1 | -2.19%
COc1ccc(NC(=S)N2N=CCC2c2ccccc2)cc1 (stereo unspecified) | 3.93%
Cc1coc2c(O)cc3c(c12)OC1(N2CCCCC2)C(=O)NCCCC31 (stereo unspecified) | 9.31%
Cc1cc(C)cc(Oc2nc3c(C)cccn3c(=O)c2/C=C(\C#N)C(=O)NC2CCS(=O)(=O)C2)c1 (stereo unspecified) | 50.3% (active)
c1ccc(-c2cnc(CN3CCN(c4ccccc4)CC3)o2)cc1 | 3.15%
O/N=C(\c1ccc2c(c1)OCCO2)C1CCCCC1 | 4.5%
O=C(c1ccc(CS(=O)(=O)c2ccccc2)o1)N1CCN(c2ccccc2)CC1 | -5.95%
Cc1nc2ccc(S(=O)(=O)NCC(=O)O)cc2s1 | -11.4%

Structure (SMILES) | inhibition
CCCNC(=O)C1(C)CCN(C(=O)c2ccc(F)cc2Cl)C1 (stereo unspecified) | -4.71%
COc1ccc(-c2cn(-c3ccc(OC)cc3)c(=S)[nH]2)cc1 | 86.5% (active)
COc1ccc(N2CCN(c3ccc([N+](=O)[O-])nc3)CC2)cc1 | 6.82%
CCOC(=O)/C=C/CN(C(=O)OC(C)(C)C)S(=O)(=O)N1CC=CC1 | 0.259%
CCCCC/C=C/C1=CC(=O)C[C@H](c2ccc(Cl)cc2)C1 | 4.95%
COc1ccc(-c2nnn(Cc3nc(N)nc(N4CCCCC4)n3)n2)cc1 | 5.05%
COc1ccccc1CNC(=O)C1CCN(C(=O)[C@@H]2Cc3ccccc3CN2)CC1 | -0.14%
O=C1C=C(c2cc(C(F)(F)F)cc(C(F)(F)F)c2)C[C@@H](c2ccc3c(c2)OCO3)C1 | 14%
Cc1ccc(CN2CC(C(=O)NNC(=O)Cn3ccc(C(F)(F)F)n3)CC2=O)cc1 (stereo unspecified) | 7.75%
Cc1cccc(NC(=O)CN2CCCN(S(=O)(=O)c3ccc(Br)s3)CC2)c1 | 3.9%
O=C1/C(=C\c2ccc([N+](=O)[O-])cc2)CS(=O)(=O)C/C1=C/c1ccc([N+](=O)[O-])cc1 | 50.3% (active)
CCC(=C/c1sc2ccc3ccccc3c2[n+]1C)/C=C1\Sc2ccc3ccccc3c2N1C | 1.97%
Oc1ccc2ccccc2c1N=Nc1nccs1 | 58.9% (active)
CC1CN(C2CCN(C(=O)COc3ccccc3)CC2)CC(C)O1 (stereo unspecified) | -0.0245%
CN1C(=O)CC(N2CCN(c3ccccn3)CC2)C1=O (stereo unspecified) | 1.43%
COc1ccc(N2C(=O)C(O)C2c2ccc(C)cc2)cc1 (stereo unspecified) | -10.7%
COc1ccc(N2CCN(C(c3cc4ccc(C)cc4[nH]c3=O)c3nnnn3C3CCCC3)CC2)cc1 (stereo unspecified) | 2.46%
CCc1nn(CCCC(=O)NC(C)c2ccccc2)c(=O)c2cc3occc3n12 (stereo unspecified) | -11%
O=C(C1CCN(S(=O)(=O)c2cnc[nH]2)CC1)N1CCN(Cc2ccc3c(c2)OCO3)CC1 | -0.0388%
N=C1C(=O)OCC1c1ccccc1NC(=O)CN1CCCCC1 (stereo unspecified) | -2.7%
C=CCOC(=O)C1=C[C@@H](c2ccccc2)C[C@@H](OCc2ccc(CO)cc2)O1 | 7.13%
Cc1ccc(S(=O)(=O)N2CCN(CC(=O)N/N=C/c3ccc(Br)s3)CC2)cc1 | 66.9% (active)
